{"source": "the supplement of paper PMC12632987", "binders": {"B1": {"name": "traf2_out_11_155_731 (protein)", "chain": "EKKEKARREIVDFAIEQGDELEAFVEALIKEVEKEDPELAKELRAVFEEHRKYSARSAALAAIDVLRKHGYEERAEELEKKIEEANKKASEFIKKIEEEL"}, "B2": {"name": "traf2_out_20_38_2042 (protein)", "chain": "EEEEKEEEQIELDVEIANEALDEVEERFAKWRAEGLSLEEIAERVKEEIRKAFKEAGLEEKLPEYLEQIDLVRDSPDAERLLERILARALALVRRKKREK"}, "B3": {"name": "traf2_out_20_38_2028 (protein)", "chain": "SEEEEEKKRLEELIKVANEAYDKAEKKIAKLKAEGKTIEEIAEEAKEEVERILSEVGLEEEREELIEDIDRVLDSPDAERLIARILARAVALAYQKELQK"}, "B4": {"name": "traf2_out_20_38_2026 (protein)", "chain": "SMEEEEEKKLEELIKVAQEAYDEAEKKIEELKKEGKSIEEIAEIAKEEIERILSEEGLEEEKEELIEEVDLVLDSPDAERLIARILARAVALAHQKRLEK"}, "B5": {"name": "traf2_out_5_189_2315 (protein)", "chain": "SAREEEQKALNEKAKEIGKEVTKLINEMKKEGKSWEEIAEKMLEKMKTLPVDDAALYSGIFYSIMLGEAIANNDEKLKEIAEKFREKAKELIKEKEKKEA"}, "B6": {"name": "traf2_out_17_162_1608 (protein)", "chain": "MELEEKLKKLKELLEELEKKLKRLEEKLKNIEKLSKEELSDLLVEASEARRKALEALEEIKKLKEKLDKEEYEKLSKRFEEIAEKFQRIANKFYKELEKK"}, "B7": {"name": "traf2_out_3_89_2292 (protein)", "chain": "SEERERKIRLARERAERYARGFEKSARRVAKEMLKEGYSLETLRGVLEAARTALVEVFREELRELGLSEEDIRELVEELERRLREIVEKVLEEAEKKRKE"}, "B8": {"name": "traf2_out_20_3_2164 (protein)", "chain": "SELEKKLEEELERALKLLKKAAELSDEETKKKLKELIERLKESRSLSPSDRLVVVSEVRREVLLLAQKAKAEGKEELAKLLEEAAEELNRAMQLLYEIIE"}, "B9": {"name": "traf2_out_13_95_1191 (protein)", "chain": "EEEKRKKYAERTNAIADELLDHADAKIAELEAATGDPELGAELRRVLDRGGVSALIHRIRELAKEDPAYREAYEAAAAELEAKRREAGRRVAEAEKEIEA"}, "B10": {"name": "traf2_out_17_162_1521 (protein)", "chain": "SPLEAELKALEAELEALKKKLEELKKKLENLDKMSKEELTDLLVEASEARRKALELAERLKRLKPLIGEERAGALIAEAEAIAEELQKIANKIYKKLEEK"}, "B11": {"name": "traf2_out_17_162_1578 (protein)", "chain": "EELKKELEELKKKLEELKKKLKEFEKKLPELPKMSYEELTDLLVEVSELKREARELAEKLEELGKKLGEEEIKKLVEEAKEIAEKLQKIANKIYKEIEKK"}, "B12": {"name": "traf2_out_20_3_2068 (protein)", "chain": "EELEKELEEALEKALALLKKAAALADPETAAELDALIKELKASKELSVSDRLVAVSAVRRRVLRLAEEAEAAGDAELAAVLNKAADALNRAAQLLYQILQ"}, "B13": {"name": "traf2_out_15_48_1358 (protein)", "chain": "STEALRETARKVADLIDATLDEVAKELKALLPKAKPEVKPILEEAIRVASTHRSINDTIALLEEAIKKSDPELAKELQELRDRLLATQKEASKLINETEK"}, "B14": {"name": "traf2_out_17_162_1493 (protein)", "chain": "SELEEKKKKLEKELKELKKKLKELEKKLENIEKLSKEELTDLLVEASELKRKARQLAEEYKKLLKKTGDKELEKLIKEAEELAERAQKIANKIYKEIEKK"}, "B15": {"name": "traf2_out_20_3_2136 (protein)", "chain": "SELEEELKKELEKAKKLLEKAAALADKETAAKLKALIKRLEASEELSPEDRLVEFSEIRREVLELALAAEAAGKAELAKLLNEAADALNKAMNLLMKIIE"}, "B16": {"name": "traf2_out_8_15_2548 (protein)", "chain": "SIKEAAEKDIARLKALSDGDKESLINTLLGMAKGELRLAKIYKEEGRKEEALRTLEYARIYAEAALELAKEIGSPRLEEIKKEVEELEKEIEELRKEIEA"}, "B17": {"name": "traf2_out_20_3_2212 (protein)", "chain": "EELRKKVEEELEKIRELLEKAKPRLPEEDYARLKELLERAEEALKEDPSDALVELSELKALLLRLSQEARAAGDEELAALLDEAADAANKAANLVYKILE"}, "B18": {"name": "traf2_out_20_38_2001 (protein)", "chain": "SAEEEEEEKLKKIIDVANEAYDEASKEIEELKAAGKSVEEIAEIVRAKVRELLTAAGLEEELEELLADIDRALSSPNALRLFARIRARAVALVKQKELNE"}, "B19": {"name": "traf2_out_1_27_1004 (protein)", "chain": "STEEERELLRRANREIGRASPEERVEVIVRALEEALARGLESPEHIAVVLILSLGEEEERRRAIEAAEEVLRAAGVSEEAIERMRRRVESGWARLDKLLA"}, "B20": {"name": "traf2_out_14_149_1260 (protein)", "chain": "SATEERRRALREALELFERAAELLAAAIAAGSNDLDVEELRRLLEEAREILSKQGFVLGSLLAIEELLEEAEELTEEDLRRLLELAERAAESLEVLAEML"}, "B21": {"name": "traf2_out_17_178_1741 (protein)", "chain": "SKEEILKEISKLADEMIDVSREAAEKLTELAEKEGILTPELRERLDLVARTSNLYAFEEVANELIELSKNKEEIQKLLDETTKKLRELRKKIQEAVEKLK"}, "B22": {"name": "traf2_out_13_95_1214 (protein)", "chain": "SAEANAELREVAREYTDRAEAVIDALAAALAPDPEVQPDMDAIRAAFRRNGVRQAIALIRAAAARHPEHKADFDAAAAELEAIRREAGRRFAEILKRDEE"}, "B23": {"name": "traf2_out_9_108_2593 (protein)", "chain": "MTKEEILEEKFKKVEELVKEFIEEVDLTEEQKEELEEAIKNAKELYEKGLKETAIILLAIDLARVASKVGEEAVKELLEKLKKIDERAYSAAERMVKLLK"}, "B24": {"name": "traf2_out_17_162_1623 (protein)", "chain": "SPEEEELKRYEEELKELEKEKKELEKKAEKIDELSKEELTDLLVEASEARRRARELAERIERKREELNDPRLEELLKRAEEIAEEFQRIANKFYKKLEEK"}, "B25": {"name": "traf2_out_1_33_1031 (protein)", "chain": "SAEIERKSMALLRRTTGEMYRLLRETEEKMEKLLEEGKPAEEIEKLAEETRKKIKEIADKAIAELKALGDDLTADILESEKTDILKRLDEIKKEILAKLK"}, "B26": {"name": "traf2_out_20_38_2038 (protein)", "chain": "SEEEEEEERLERLVEVANAALDRYEARIAALQAEGKSVAEIAEWAKEEIRRILGEAGLEEEAEELIAQVRTVENRPDALRLIARILARAEALAYQKELQK"}, "B27": {"name": "traf2_out_11_131_661 (protein)", "chain": "MDAVAMAKSVAARVDERLALAKTLSPEERTRLARQALDSIEALAEYLTSHVSEMSKEDVEEAVKILRASAKKVLAADPSVAEDVKEVEKALKKLLEAAKA"}, "B28": {"name": "traf2_out_20_38_2029 (protein)", "chain": "SEEEEEERRLEELIKVANDSYDKYTKKFEKLVAEGKTVEEIAELAKKEVKEKLTAAGLEEEAKELIEDIDRALSSPNALRLIVRILARADALVHQKKINE"}, "B29": {"name": "traf2_out_3_89_2291 (protein)", "chain": "SMEKEKKIKEAKERAERYVKGFEKNARRVAKEMLEEGHSLETLRGVLEAARTAIVETFGETLKEEGIDKETRDKILEELKKKLDEIVEEVVEEAKKRREE"}}, "note": "The full ranking holds about 1,800 sequences; the median of “median log2 fold change of GCK-ALFA target abundance (FLAG IP / Myc IP barcode read proportion)” is about 0.14, and the lowest 2% start at about -0.84. Only a selection was taken, and the lowest values are over-represented in it overall.", "data": [{"molecular_target": "T1, TRAF2, Q12933", "T1 chain": "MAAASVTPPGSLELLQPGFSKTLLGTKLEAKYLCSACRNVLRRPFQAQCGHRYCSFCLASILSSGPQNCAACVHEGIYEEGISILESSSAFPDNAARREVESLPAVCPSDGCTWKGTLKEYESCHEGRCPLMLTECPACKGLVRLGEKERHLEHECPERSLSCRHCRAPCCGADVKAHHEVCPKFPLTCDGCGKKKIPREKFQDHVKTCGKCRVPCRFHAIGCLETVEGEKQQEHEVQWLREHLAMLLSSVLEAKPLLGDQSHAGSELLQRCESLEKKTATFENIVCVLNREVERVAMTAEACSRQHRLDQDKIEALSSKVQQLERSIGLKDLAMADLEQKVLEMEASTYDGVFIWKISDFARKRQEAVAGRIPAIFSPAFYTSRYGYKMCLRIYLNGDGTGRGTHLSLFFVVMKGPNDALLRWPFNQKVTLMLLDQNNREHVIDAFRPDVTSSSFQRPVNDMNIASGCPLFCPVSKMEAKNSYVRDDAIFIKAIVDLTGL", "assay": "median log2 fold change of GCK-ALFA target abundance (FLAG IP / Myc IP barcode read proportion) (log2 ratio); each designed protein is fused to an ALFA-tag nanobody in HEK293 cells to bring the named protein to FLAG-tagged glucokinase (GCK); Myc marks an untargeted standard; higher = target protein stabilised (more abundant)", "settings": "target protein: 3xFLAG-MCP-GCK-ALFA reporter; HEK293 landing pad (RPLP)", "method_in_brief": "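An ALFA-nanobody-fused binder library was recombined into HEK293 landing-pad cells and induced with 2 μg mL^−1 doxycycline. Cells were transfected with a plasmid expressing a FLAG-tagged target and a Myc-tagged standard. After 48 h, lysates underwent anti-FLAG and anti-Myc immunoprecipitation, and circular RNA barcodes were reverse transcribed, amplified and sequenced. Target abundance is the per-binder median log2 ratio of FLAG to Myc barcode read proportions. Barcodes needed ≥10^−7 proportion in both replicates, binders ≥3 barcodes per replicate, and a 10^−6 pseudocount was added; the two replicates were pooled.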", "values": [{"binder": "B1", "median log2 fold change": 0.0471}, {"binder": "B2", "median log2 fold change": -0.0369}, {"binder": "B3", "median log2 fold change": -0.966}, {"binder": "B4", "median log2 fold change": -0.0149}, {"binder": "B5", "median log2 fold change": 0.387}, {"binder": "B6", "median log2 fold change": -0.073}, {"binder": "B7", "median log2 fold change": -1.24}, {"binder": "B8", "median log2 fold change": -0.157}, {"binder": "B9", "median log2 fold change": 0.242}, {"binder": "B10", "median log2 fold change": 0.311}, {"binder": "B11", "median log2 fold change": 0.34}, {"binder": "B12", "median log2 fold change": -0.0614}, {"binder": "B13", "median log2 fold change": 0.33}, {"binder": "B14", "median log2 fold change": 0.47}, {"binder": "B15", "median log2 fold change": 0.345}, {"binder": "B16", "median log2 fold change": 0.203}, {"binder": "B17", "median log2 fold change": -0.0318}, {"binder": "B18", "median log2 fold change": -1.24}, {"binder": "B19", "median log2 fold change": 0.0667}, {"binder": "B20", "median log2 fold change": 0.0539}, {"binder": "B21", "median log2 fold change": -0.0674}, {"binder": "B22", "median log2 fold change": -0.892}, {"binder": "B23", "median log2 fold change": -0.0117}, {"binder": "B24", "median log2 fold change": 0.4}, {"binder": "B25", "median log2 fold change": 0.233}, {"binder": "B26", "median log2 fold change": -1.39}, {"binder": "B27", "median log2 fold change": 0.0951}, {"binder": "B28", "median log2 fold change": -1.3}, {"binder": "B29", "median log2 fold change": -0.996}]}]}
